Each structure is given as a SMILES string. Where “and” joins values, the source holds several entries; their conditions need not be identical. Identical values can stand only once. Compounds without any hit were thinned out: in the full panel of roughly 83,000, 20% have a hit.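 Activity criterion: percent growth below 10, measured after cells in 96-well plates were exposed to a single compound concentration for 48 hours.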 Calls of active or inactive are those of the source. Starred links: 1 amine or outer side, 2 acyl side, 3 side chain; linkers in the order of their positions; H or OH if unused. Positions of bridges follow the written chain, without caps; N, C: chain ends. Non-standard residues stand in square brackets, D forms with d. Residues, ends and D or L forms follow the SMILES beside them. Chains are numbered I, II in the order given. Actinocin(9to1) = Cc1c2oc3c(C)ccc(C(=O)[*:1])c3nc-2c(C(=O)[*:2])c(N)c1=O; aThr = C[C@H](O)[C@H](N)C(=O)O; NMeV = CN[C@H](C(=O)O)C(C)C; Sar = CNCC(=O)O

The values that follow come from PubChem BioAssay (NCI).

In one assay the test system is OVCAR-5 ovarian. In words: NCI-60 one-dose screen, 48 h (100 = growth as untreated, 0 = no growth, -100 = all killed). The settings on record: 0.0025 µM. The procedure: Growth inhibition of the OVCAR-5 human tumor cell line is measured as a screen for anti-cancer activity. Cells are grown in 96 well plates and exposed to the test compound for 48 hours. Compounds are tested at a single concentration, which is 10^-5 M for most compounds. The reported endpoint is percent growth (GI% or GIPRCNT), where numbers from 0 - 100% represent growth inhibition, and numbers from -100% - 0 represent cell death. For example, a value of 40 represents 60% growth inhibition. A value of 0 means no net growth occurred over the course of the experiment. A value of -40 indicates 40% of cells at the beginning of the experiment died by the end of the experiment. A value of -100 means all cells are dead at the end of the experiment.
NCI-60 Human Tumor Cell Lines Screen was performed using the standard one-dose NCI protocol, which is described in more detail at https://dtp.cancer.gov/discovery_development/nci-60/default.htm.
Compounds with GIPRCNT values below 10 were considered active. Activity score was based on GIPRCNT using the following formula: […]
Score is 0 for GIPRCNT values of 100 or above, 50 for GIPRCNT values of 0, and 100 for GIPRCNT values of -100.
Take `Cc1c2oc3c(C)ccc(C(=O)N[C@@H]4C(=O)N[C@H](C(C)C)C(=O)N5CCC[C@H]5C(=O)N(C)CC(=O)N(C)[C@@H](C(C)C)C(=O)O[C@H]4C)c3nc-2c(C(=O)N[C@@H]2C(=O)N[C@H](C(C)C)C(=O)N3CCC[C@H]3C(=O)N(C)CC(=O)N(C)[C@@H](C(C)C)C(=O)O[C@H]2C)c(N)c1=O` (I: [aThr][dV]P[Sar][NMeV] / II: [aThr][dV]P[Sar][NMeV]; ester I:1-I:C, II:1-II:C; linker I:N-II:N via Actinocin(9to1)): the growth is 50.9% (inactive).

The assay is the same for the next values; noted with them: 10 µM.
For `Nc1ccc2cc(Br)c3ccccc3c2c1`, the growth is 79.9% (inactive).

Regarding `CCCCCCCCCCCCCCCCCN`, the growth was 106% (inactive).

In the case of `O=c1[nH]cc(F)c(=O)[nH]1`, the growth was 82.1% (inactive) and 70.7% (inactive).

For the compound `BrC/C=C/C[P+](c1ccccc1)(c1ccccc1)c1ccccc1`, the growth is 85.2% (inactive).

As for `CN1CCN(c2ccc3nc(-c4ccc5nc(-c6ccc(O)cc6)[nH]c5c4)[nH]c3c2)CC1`, the growth was 61.9% (inactive).

As to `S=c1[nH]nc(Cc2ccccc2)c(=S)[nH]1`, the growth was 107% (inactive).

Take `COc1cc(C(C)(C)C)cc(OC)c1C(O)(c1c(OC)cc(C(C)(C)C)cc1OC)c1c(OC)cc(C(C)(C)C)cc1OC`: the growth is -100% (active).

Regarding `CSc1ccc2c(c1)C(N1CCN(C)CC1)Cc1ccccc1S2` (configuration not stated), the growth is 41.7% (inactive).

As to `N#C/C(=C1C=C/C(=N\O)C(Cl)=C\1)c1ccccc1`, the growth was 64% (inactive).

In the case of `Cc1c2oc3c(C)ccc(C(=O)N[C@@H]4C(=O)N[C@H](C(C)C)C(=O)N5CCC[C@H]5C(=O)N(C)CC(=O)N(C)[C@@H](C(C)C)C(=O)O[C@H]4C)c3nc-2c(C(=O)N[C@@H]2C(=O)N[C@H](C(C)C)C(=O)N3CCC[C@H]3C(=O)N(C)CC(=O)N(C)[C@@H](C(C)C)C(=O)O[C@H]2C)c(N)c1=O` (I: [aThr][dV]P[Sar][NMeV] / II: [aThr][dV]P[Sar][NMeV]; ester I:1-I:C, II:1-II:C; linker I:N-II:N via Actinocin(9to1)), the growth is -66.1% (active).

Consider `Cc1cc(NCCCN(C)C)c2ccc3c(ccc4c(NCCCN(C)C)cc(C)nc43)c2n1`, for which the growth is -15.4% (active).

For the compound `Cc1cnc(/C=N\NC(N)=S)c2cccc(N)c12`, the growth is 34.9% (inactive).

Turning to `O=C(/C(=C/c1ccccc1)CBr)c1ccccc1`, the growth is 122% (inactive).

In the case of `CN(C)CCC(=O)c1c[nH]c2ccccc12`, the growth is 109% (inactive).

The assay is the same for the next values; noted with them: 25 µM.
Consider `O=c1[nH]cc(F)c(=O)[nH]1`, for which the growth was 44.3% (inactive).

The assay is the same for the next values; noted with them: 50 µM.
`O=c1[nH]cc(F)c(=O)[nH]1`: the growth was 73% (inactive).
